About 80 (0.02%) of roughly 360,000 compounds were called active.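 How the source made its calls: active means activation above the run cutoff, the mean activation of all test compounds plus 3 SD (cut at about 40% in these data); inactive means the rest.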 The entries come from a sample that favours actives as a whole.

The nature of this assay: nonselective calcium activators in parental CHO-K1 cells, primary screen, counter-screen for M1 PAM project, cell-based, Fluo-8 calcium fluorescence, full deck, 1536-well (AID 602247).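 Further: peak over basal fluorescence ratio in a 140 s read after ATP addition.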 The note with it: parental CHO-K1, ATP EC20, Fluo-8 calcium fluorescence; at 3 µM; hits give high values; 0% at ATP EC20, 100% at ATP max. (In general: Counterscreens check selectivity or assay interference.)
As for `COc1ccc(S(=O)(=O)N2CCOCC2)cc1NC(=O)CSc1ncnc2ccccc12`, the activation is -10.6% (inactive).

On to `CCOP(=O)(OCC)C(Cc1ccccc1)N=C(c1ccccc1)c1ccccc1` (configuration not stated), for which the activation is 19.7% (inactive).

Consider `COc1ccc(S(=O)(=O)N2CCN(C(=O)c3cc(C)oc3C)CC2)cc1`, for which the activation is 20.2% (inactive). Take `Cc1ccc(OC(=O)c2cncc(Br)c2)c(C)c1`: the activation is -0.46% (inactive). Next, `Cc1ccc(CC(=O)Nc2cccc(C#N)c2)cc1`: 18.7% (inactive); `Cc1ccc(C2NC(=S)NC3=C2N2CCC3CC2)cc1` (configuration not stated): 12.6% (inactive).

For `COc1ccc(C2/C=C\CN(S(=O)(=O)c3cccs3)CC(=O)N2Cc2ccc(F)cc2)cc1` (configuration not stated), the activation is -11.5% (inactive). Consider `CC(C)n1ncc2c(C(=O)NCc3ccccc3CN(C)C)cc(C3CC3)nc21`, for which the activation was -12.7% (inactive). The result for `CCOc1ccc(NC(=S)N2CCC(N(C)CC3CCCO3)CC2)cc1` (configuration not stated) reads 23.7% (inactive). Next, `O=C(CC(NCCN1CCOCC1)C(=O)O)Nc1cccc(Cl)c1` (configuration not stated): 20.9% (inactive); `COC(C[C@@H](O)C[C@@H](O)[C@H](C)OCc1ccccc1)OC`: 17.1% (inactive). Take `Cc1ccc(C)c2[nH]c(=O)c(CN(Cc3cccnc3)C(=S)NCc3ccco3)cc12`: the activation was -16.3% (inactive).

On to `O=C1c2ccccc2C(=O)N1CCc1nn[nH]n1`, for which the activation was 16.6% (inactive). With `COc1ccc(S(=O)(=O)N2CN(CCc3ccc(OC)c(OC)c3)c3nc4ccccc4nc32)cc1`, the activation was 1.88% (inactive). Next, `COc1ccc(OC)c(C(=O)NC(CC(N)=O)c2ccc(N3CCC(N4CCCCC4)CC3)c([N+](=O)[O-])c2)c1` (configuration not stated): 26.1% (inactive). Next, `CCC(C)NC(=O)C1CCC(=O)N1Cc1ccc(C)cc1` (configuration not stated): 19.6% (inactive). Next, `COC(=O)c1ccccc1NC(=O)C1(S(=O)(=O)c2ccc(Cl)cc2)CC1`: -15% (inactive); `CCOC(=O)C1(Cc2ccc(O)cc2)NC(c2ccccc2F)C2C(=O)N(C)C(=O)C21` (configuration not stated): 24% (inactive). For the compound `Cc1cccc([C@H]2[C@@H]3C=CC[C@@H](C)[C@@H]3C(=O)N2Cc2ccccc2)c1`, the activation was -0.48% (inactive). The result for `O=C(Nc1cccnc1)c1cc2cc(Br)ccc2oc1=O` reads -7.52% (inactive). As to `O=C(O)c1cccc2c1C(=O)N(C1CCCCC1)C2`, the activation was 12.5% (inactive).

Consider `O=C(Nc1ccc(Br)cc1)c1cccc(NC(=O)C2C3CC4OC(=O)C2C4C3)c1` (configuration not stated), for which the activation is 9.66% (inactive). The result for `CCOc1ccc(S(=O)(=O)N(CC(=O)O)c2ccccc2)cc1` reads 12.9% (inactive).

With `O=C(OCC(=O)N1CCCCCC1)c1ccc(Cl)nc1`, the activation was 21.8% (inactive). The result for `Cc1nc2ccccn2c(=O)c1NC(=O)c1ccc(Br)o1` reads 7.36% (inactive); that for `CCn1nc(C)c(/C=N/NC(=O)Cc2ccc(Cl)cc2)c1C`, 10.4% (inactive); that for `CN(C)CCCOc1ccc(-c2ccc3nccn3c2)cn1`, 15.7% (inactive). In the case of `Cc1ccc(NC(=O)C2(N3CCC3=O)CCCCC2)cc1`, the activation was 30.7% (inactive). Next, `Cc1nc(C(F)(F)F)ccc1C(=O)N1CCC1(C)C(=O)NS(=O)(=O)c1ccccc1Cl` (configuration not stated): 11.4% (inactive); `COc1ccccc1NC(=O)C(CC(=O)O)Cc1cc(C)cc(C)c1` (configuration not stated): 22.4% (inactive).

Take `COC(=O)c1cccc(N(C(=O)CNC(=O)c2cccs2)C(C(=O)NCC2CCCO2)c2ccc(OC)c(OC)c2)c1` (configuration not stated): the activation was 6.05% (inactive). The result for `COc1ccccc1N1CCC(N2CCN(CC(C)(C)C)C(CCO)C2)CC1` (configuration not stated) reads 15.1% (inactive); that for `COc1ccc(CN2C(=O)CC(Cc3ccc(C)cc3)C2=O)cc1OC` (configuration not stated), 0.86% (inactive). Next, `COc1cc(OC)cc(C(=O)NNC(=O)CNC(=O)c2ccc(Br)o2)c1`: -26.2% (inactive); `O=C(CCS(=O)(=O)c1ccccc1Cl)Nc1ccc(S(=O)(=O)Nc2ncccn2)cc1`: 7.81% (inactive); `O=S(=O)(NCc1ccc2c(c1)OCO2)c1cccc2nsnc12`: -1.4% (inactive). For `CCOc1cc(NC(=O)CCl)c(OCC)cc1NC(C)=O`, the activation was 10.9% (inactive). As to `Cc1ccc([C@H]2N[C@]3(CCCN(Cc4ccccc4)C3=O)[C@H]3C(=O)N(Cc4ccccc4)C(=O)[C@@H]23)cc1`, the activation is 1.9% (inactive). With `Cc1ccc(NS(=O)(=O)c2c(C)[nH]c(=O)[nH]c2=O)cc1C`, the activation is 7.33% (inactive). For the compound `CC1CCCN(C(C(=O)Nc2ccc(C(C)C)cc2)c2ccc3c(c2)OCO3)C1` (configuration not stated), the activation was 10.5% (inactive).

As for `Cc1cc(C(=O)CC#N)c(C)n1CC(F)(F)F`, the activation is 13.3% (inactive). Next, `CN(C)/C(CN1CCCCC1)=C1\N=C(c2ccccc2)OC1=O`: 19.8% (inactive); `COc1ccc(NC(=O)c2sc(N3CCOCC3)nc2-c2ccccc2)c(OC)c1`: 44.6% (active).

Take `O=S(=O)(c1cccc(C(F)(F)F)c1)N1c2ccccc2-n2cccc2C1c1cccnc1` (configuration not stated): the activation is 10.8% (inactive). The result for `Cc1ccc(N2C(=O)CC(N3CCSCC3)C2=O)c(C)c1` (configuration not stated) reads 0.16% (inactive); that for `O=C(CN(c1ccccc1)S(=O)(=O)c1ccc(Cl)cc1)Nc1ccccc1C(=O)N1CCCC1`, 8.26% (inactive); that for `O=C(Nc1ccccc1)c1nnsc1S(=O)(=O)c1ccc(Cl)cc1`, -4.32% (inactive). `O=C(CN1C(=O)c2ccc([N+](=O)[O-])cc2C1=O)Nc1nnc(C2CC2)s1`: the activation was 1.72% (inactive). Next, `Cc1ccc(C(=O)N[C@H](C(=O)N2CCN(c3ncccn3)CC2)C(C)C)cc1`: 21.1% (inactive). Next, `Cc1cc(C)cc(NC(=O)COC(=O)c2cc(C)oc2C)c1`: 9.08% (inactive); `COc1ccc(N2CC(C(=O)NCCS(=O)(=O)N3CCN(c4ccccc4)CC3)CC2=O)cc1` (configuration not stated): -1.18% (inactive). The result for `CN(C)/C=C(\C#N)C(=O)c1cccnc1Oc1ccc(F)cc1F` reads 13.9% (inactive).

With `Cc1ccc(C)c(NC(=O)c2cc(-c3cc(C)cc(C)c3O)n[nH]2)c1`, the activation is -21.6% (inactive). The result for `O=C(CSc1nnc(-c2cccs2)n1Cc1ccco1)c1ccc2c(c1)OCO2` reads 22.8% (inactive); that for `CCC1CCCCN1C(=S)Nc1ccc(SC(F)F)cc1` (configuration not stated), 3.06% (inactive); that for `COc1ccccc1C(=O)N/C(=C/c1ccc2c(c1)OCO2)C(=O)Nc1cccc(C(=O)O)c1`, -17.7% (inactive). Next, `Cc1noc(NS(=O)(=O)c2ccc(NC(=O)c3oc4ccc(F)cc4c3C)cc2)c1C`: 14.4% (inactive).

The record behind these values is PubChem BioAssay AID602247 (The Scripps Research Institute Molecular Screening Center, 2012).
